# RGS4 inh: human RGS4 inhibition | 390,000 compounds, 0.039% hits | P49798 | Potency, µM (top dose mostly 114 µM), for inactives: at the highest dose activity change, negative = inhibition, most hits filed as inhibitors | Transcreener GDP fluorescence polarization, RGS4-accelerated GTP hydrolysis; also: potency is read from the fitted curve at half-maximal effect; % is scaled to controls: 0 for no effect and ±100 for the full control effect; nearly all actives have a fitted effect of over 75% in size
# Target sequence (P49798 whole entry, looked up): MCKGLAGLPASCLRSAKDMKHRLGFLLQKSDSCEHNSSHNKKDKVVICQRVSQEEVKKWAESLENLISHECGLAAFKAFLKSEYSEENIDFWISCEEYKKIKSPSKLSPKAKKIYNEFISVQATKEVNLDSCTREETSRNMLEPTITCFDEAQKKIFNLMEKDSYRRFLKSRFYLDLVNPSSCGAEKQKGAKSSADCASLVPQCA
#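 MLSMR compounds (23 nl, pin-transferred) preincubated 10 min at room temperature with a 500nM (2x) first reagent, then RGS4 at 900nM (2x) plus Transcreener GDP mix added; fluorescence polarization (620/688 nm) read before and after 90 min at 30 °C.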
# DRD3 agonist: D3 dopamine receptor (human) agonism; P35462; D3R DiscoveRx beta-arrestin cells, luminescence, 90 min; max activation, %; 410,000 compounds, 0.58% hits; AID 652048; in the data active = max activation above about 30%; also: 0% is about no effect
# Target sequence (P35462 whole entry, looked up): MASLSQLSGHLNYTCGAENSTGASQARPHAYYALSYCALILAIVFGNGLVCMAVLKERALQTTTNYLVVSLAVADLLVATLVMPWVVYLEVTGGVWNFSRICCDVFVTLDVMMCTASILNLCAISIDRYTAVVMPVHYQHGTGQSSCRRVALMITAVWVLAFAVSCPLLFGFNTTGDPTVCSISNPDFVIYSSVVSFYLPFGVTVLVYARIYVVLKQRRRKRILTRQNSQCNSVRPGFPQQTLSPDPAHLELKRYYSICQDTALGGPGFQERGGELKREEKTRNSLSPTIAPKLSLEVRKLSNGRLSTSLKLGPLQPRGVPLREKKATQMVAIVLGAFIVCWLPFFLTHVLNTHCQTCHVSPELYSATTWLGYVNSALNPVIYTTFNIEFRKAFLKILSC
#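 Cells at 1500/well, incubated overnight, then treated with pinned compounds (dopamine as control) for 90 min at 37 degrees C. DiscoveRx reagent added for 30 - 60 minutes at room temperature; luminescence read.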
# B2AR arrestin: recruits beta-arrestin to the human beta2-adrenergic receptor. 330,000 compounds, 0.02% hits. beta-arrestin recruitment to beta2AR, cell-based reporter. P07550. AID 492947. Potency, µM (series often up to 46.1 µM), inactives show at the highest dose activation, most hits filed as activators;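 also: potency is read from the fitted curve at half-maximal effect; 0% = DMSO controls and full agonism = EC100 isoproterenol or metaproterenol; nearly all actives have a fitted effect of over 65% in size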
# DRD3 antagonist: antagonists of human D3 dopamine receptor | P35462 | 360,000 compounds, 2.5% hits | max response, negative = inhibition, % | D3R cells, DiscoveRx beta-arrestin luminescence, antagonist mode; stronger effect = lower value; in the data active = max response below about -50%; inconclusive = no clear call, values can overlap the other calls; also: % is scaled to controls: 0 for no effect and ±100 for the full control effect
#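 Cells plated overnight at 1500 cells/well, then exposed to library compounds with dopamine controls for 90 minutes at 37 degrees C. DiscoveRx reagent added for 30–60 minutes at room temperature; luminescence read, quantitative HTS format.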
# BRCA1 expr act: increases BRCA1 expression | MCF7-BRCA1-FFLuc reporter, luminescence, 48 h; response scale: scaled: vehicle 0%, 10 µM genistein 100% | Potency, µM (highest dose often 46.1 µM), without a hit: at the highest dose activation, usual class: activators | 380,000 compounds, 1.1% hits; also: potency is read from the fitted curve at half-maximal effect; nearly all actives have a fitted effect of over 80% in size
#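 Using MCF7 cells harboring a BRCA1 firefly luciferase reporter, plated 2 h before compound pinning, the screen measured luminescence after 48 h incubation. Responses were normalized to DMSO and 10 microM genistein, then fitted for concentration-effect.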
# PTHR1 agonist: activates the human parathyroid hormone receptor PTHR1 | AID 743266 | Q03431 | HEK293 GP2 PTHR1 cells, GloSensor cAMP luminescence, 1 h | 410,000 compounds, 0.075% hits | Potency, µM (top dose mostly 115 µM), without a hit: at the top dose activation, hits mostly activators; also: potency is read from the fitted curve at half-maximal effect; nearly all actives have a fitted effect of over 55% in size
#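 HEK-293-derived GP2 cells expressing PTHR1 and a GloSensor cAMP reporter, 3,000/well, plated overnight, given luciferin plus IBMX (each 0.5 mM as added) for 1 h at 37 °C, then compound for 1 h at 37 °C. Luminescence was read after 15 min at room temperature.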
# An asterisk follows results filed as active; i = inactive; ? = inconclusive; nt = not tested or not shown; ! = repeats disagree; [ ] = dose if it differs, or a comment. Shown are actives, neighbours in structure and some others; about 3.7% of the full set was active somewhere. Unless noted, calls follow the shape of the dose curve; as a rule, active = well fitted curve in the direction sought with a large enough effect; inconclusive = small, poorly fitted or top-dose-only effect, or another doubt; inactive = no such curve, though single readings can be large; an effect the other way counts as inactive or inconclusive.
SMILES,RGS4 inh,DRD3 agonist,B2AR arrestin,DRD3 antagonist,BRCA1 expr act,PTHR1 agonist
CC(C)(C)n1nc2c(c1NC(=O)c1cc3ccccc3o1)CS(=O)(=O)C2,4%,-3,0%,14,-36%,i
CCN(CC)P(=O)(Nc1ccc(C)cc1Br)c1ccc(N(C)C)cc1NC(=O)c1ccco1 (stereo not given),-34%,-17,0%,-60*,-77%,-40%
Cc1cccnc1CCNCc1c(C(=O)N2C[C@@H](C)O[C@@H](C)C2)nc2ccc(Cl)cn12,4%,-10,-1%,-63*,-16%,i
Cc1ccc(CN(C(=O)COc2ccc([N+](=O)[O-])cc2)c2ccccn2)cc1,18%,0,nt,nt,0%,-35%
COc1cccc(C(=O)O[C@H]2[C@H](Cc3ccccc3)NS(=O)(=O)[C@H]3C[C@@H]4C=C[C@]23O4)c1,12%,-4,0%,-52*,0%,-24%
COc1ccccc1CNC(=O)CN(C)CC(=O)Nc1ccc(F)c(F)c1F,13%,-5,-2%,8,-37%,i
CCCN(CC(=O)Nc1ccccc1OC)C(=O)CCC(=O)c1ccc(Cl)s1,8%,-9,-1%,-6,-3%,-19%
O=C(CCCCCNC(=O)N1CCn2c1nc1ccccc12)N[C@@H](Cc1ccccc1)C(=O)O,-2%,30*,-1%,-17,16%,i
Cc1nc2ccc(NC(=O)C3(C)CCCN(C(C)C)C3)cc2o1 (stereo not given),nt,1,nt,-5,19%,i
CCCCCOc1ccc(NS(C)(=O)=O)cc1,24%,1,-1%,9,11µM*,-8%
O=[N+]([O-])c1ccccc1OCCCN1CCc2ccccc2C1,17%,-21,0%,-103*,11%,-10%
Cc1ccccc1CNC(=O)Cc1cccs1,-10%,-6,0%,19,13µM*,0%
COc1ccc(CCNC(=O)CSc2nc3[nH]c(=O)cc(O)c3s2)cc1,-5%,0,0%,22,-17%,i
COC(=O)Cc1ccc(NC(=S)NNC(=O)C2CC2)cc1,-12%,-5,-1%,-16,-1%,-22%
O=C(Nc1ccccc1)c1cc(C2CCCCN2S(=O)(=O)Cc2cccc(C(F)(F)F)c2)on1 (stereo not given),nt,-6,nt,-4,4%,-6%
Cc1ccc([N+](=O)[O-])c(OCCn2cnc3ccccc32)c1,28%,-18,0%,-18,-3%,-27%
CCOC(=O)N1CCN(Cc2ccccc2Cl)CC1,2%,-7,nt,-12,9%,i
CCc1ccc(OCC(=O)Nc2cc3oc4ccccc4c3cc2OC)c(Br)c1,10%,-14,nt,nt,nt,-23%
CC(=O)c1ccc(NC(=O)C2CCCN(S(=O)(=O)c3ccc4c(c3)CCCN4C(C)=O)C2)cc1 (stereo not given),-5%,0,nt,nt,nt,-14%
CN(C)c1ccc(C2C=C(c3ccccc3)Nc3nnnn32)cc1 (stereo not given),-29%,-1,nt,nt,nt,-19%
CCC(=O)c1ccc(-c2ccccc2)cc1,-12%,1,4%,-12,13µM*,i
O=C(c1ccc(Cl)cc1)C1CCN(C(=O)c2ccc(F)cc2)CC1,3%,1,-1%,2,-6%,-30%
Cc1cc(C)cc(OCC2CNC(=O)O2)c1 (stereo not given),nt,83*!,nt,14,-6%,-21%
O=[N+]([O-])c1ccc2nc(Cl)nc(-c3ccccc3)c2c1,26%,-1,-1%,-56*,-14%,-6%
CCCCNCCCOc1ccc(C)cc1Br,47%,0,-1%,-67*,-52%,?
SMILES,RGS4 inh,DRD3 agonist,B2AR arrestin,DRD3 antagonist,BRCA1 expr act,PTHR1 agonist
Cc1snc(SCC(=O)c2ccc(F)cc2)c1C#N,-6%,6,0%,1,8.9µM*,-34%
Cc1cc(C(=O)CSc2nnnn2C)c(C)n1-c1ccc2c(c1)OCCO2,-31%,-1,-1%,30,7.9µM*,i
Cc1ccccc1N1CCN(Cc2cccc(C(=O)O)c2)CC1,-7%,-49,-3%,?,5%,-13%[57.5 µM]
CCCC1(c2ccccc2)NC(=O)N(CC(=O)Nc2cc(S(=O)(=O)N3CCOCC3)ccc2Cl)C1=O (stereo not given),3%,3,0%,16,-11%,i
O=C(N/N=C/c1cccc([N+](=O)[O-])c1O)C(O)(c1ccccc1)c1ccccc1,-1%,-23,1%,-71*,-47%,-22%
O=C(CN(Cc1ccccc1)C1=NCCS1)c1ccc(Cl)cc1,14%[11.4 µM],-12,0%,-64*,3%,-15%
COc1ccc(C(=O)CSc2cc(C)[nH]c(=O)n2)cc1,-31%,-3,0%,-51*,?,-2%
CCc1nc2ccc(C(=O)NC3CCN(Cc4ccccc4)CC3)cn2c1N(CC)Cc1cccc(Br)c1,nt,-13,nt,-78*,-71%,0%
CSc1ccccc1C(=O)C1CCCN(Cc2cnn(-c3ccccc3)c2)C1 (stereo not given),-48%,-17,0%,-76*,-30%,-11%
O=C(CCN1C(=O)C2C3C=CC(C3)C2C1=O)N1CCN(c2ccccc2Cl)CC1 (stereo not given),-13%,-9,3%,-80*,-1%,-13%
Cc1cc(C)c(CN2CCN(C(=O)CC[C@H]3O[C@@H](n4cnc5c(NC(=O)c6ccccc6)ncnc54)[C@H](O)[C@@H]3O)CC2)c(C)c1,nt,-5,nt,-17,0%,-8%
O/N=C(/CCc1ccccc1)c1ccc2c(c1)OCCO2,21%,6,0%,7,2.8µM*,-18%
O=C(N/N=C/c1ccc2c(c1)OCO2)c1ccccn1,8%,-11,-2%,-9,-50%,-14%[57.5 µM]
O=C(c1ccco1)N1CCN(Cc2c(Cl)cccc2Cl)CC1,-2%,-6,0%,-7,?,-56%
Cc1ccc(CN(C(=O)COc2ccc(Cl)c(C)c2)C2CCS(=O)(=O)C2)o1 (stereo not given),9%,-9,nt,nt,nt,-61%
COCCCNCCCCOc1ccc(Br)cc1C,-13%,-25,1%,-97*,-67%,-15%
CCOC(=O)C1(C(F)(F)F)N=C(c2cccnc2)OC(N2CCOCC2)=N1 (stereo not given),3%,-2,0%,-59*,-14%,i
Cc1ccc(NC(=O)C(C)N=C2NS(=O)(=O)c3ccccc32)cc1F (stereo not given),-13%,-27,0%,-56*,0%,-9%
CCCc1cc(NCCOCCO)n2c(nc3ccccc32)c1C#N,nt,5,nt,-57*,-3%,i
Cc1ccccc1NC(=O)CSc1nnc(-c2cccc(Cl)c2)o1,3%,-11,nt,nt,nt,-23%
C[C@H](NC(=O)c1nc[nH]c1C(=O)N1CCN(C(=O)OC(C)(C)C)CC1)C(=O)OC(C)(C)C,10%,10,0%,2,-1%,i
